A selection: hits, their analogues and other compounds. The true share with any hit is near 15%.
12-LOX inh: Primary qHTS assay for inhibitors of human arachidonate 12S-lipoxygenase (ALOX12): Round 2; purified 12hLO, xylenol orange hydroperoxide absorbance; Potency, µM (series often up to 108 µM), most hits filed as inhibitors; actives 1.1% (n = 580,000)
Target sequence (P18054 whole entry, looked up): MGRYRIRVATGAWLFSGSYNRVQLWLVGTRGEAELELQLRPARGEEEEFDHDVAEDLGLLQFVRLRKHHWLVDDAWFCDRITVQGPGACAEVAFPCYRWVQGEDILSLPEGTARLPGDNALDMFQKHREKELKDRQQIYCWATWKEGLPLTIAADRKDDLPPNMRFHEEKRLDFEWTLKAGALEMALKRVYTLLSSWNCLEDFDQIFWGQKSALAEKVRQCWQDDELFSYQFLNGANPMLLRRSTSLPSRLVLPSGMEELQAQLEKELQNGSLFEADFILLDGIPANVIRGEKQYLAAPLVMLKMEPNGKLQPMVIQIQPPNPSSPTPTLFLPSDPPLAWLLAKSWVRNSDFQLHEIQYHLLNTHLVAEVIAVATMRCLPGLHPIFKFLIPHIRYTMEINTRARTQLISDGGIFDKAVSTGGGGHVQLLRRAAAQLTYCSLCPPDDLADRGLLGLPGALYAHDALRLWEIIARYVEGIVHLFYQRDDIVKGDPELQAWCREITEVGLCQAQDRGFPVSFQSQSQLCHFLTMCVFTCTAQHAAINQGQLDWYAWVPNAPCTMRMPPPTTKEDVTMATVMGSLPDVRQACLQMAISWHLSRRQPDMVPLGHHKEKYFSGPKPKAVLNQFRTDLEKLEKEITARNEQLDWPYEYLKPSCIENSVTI
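Purified human 12hLO (150 nM final) in 25 mM Hepes, 0.01% Triton X-100, pH 7.0 was preincubated 15 min at room temperature with compound. Then 40 uM arachidonic acid was added, 30 min. Hydroperoxide was read by Fe-XO absorbance ratio 573/405 nm.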
ELG1 repair inh: qHTS screen for small molecules that inhibit ELG1-dependent DNA repair in human embryonic kidney (HEK293T) cells expressing luciferase-tagged ELG1; Potency, µM (doses to about 46.1 µM), hits mostly inhibitors; actives 2.3% (n = 330,000); HEK293T ELG1-luciferase reporter, luminescence, 16 h; DNA damage induced by 5-fluorouridine; note: nearly all actives have a fitted effect of over 55% in size
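HEK293T cells expressing luciferase-tagged ELG1 (2,000/well) received 5-Fluorouridine plus compound or DMSO for 16 hr at 37 °C. Luciferase was read by ONE-Glo luminescence after 30 min at room temperature.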
DT40 TDP1 no CPT: qHTS for Inhibitors of human tyrosyl-DNA phosphodiesterase 1 (TDP1): qHTS in cells in absence of CPT; DT40 Tdp1-/- hTDP1 cells, no CPT, ATP luminescence, 48 h; Potency, µM (highest dose often 46.2 µM), most hits filed as inhibitors; actives 15% (n = 420,000); AID 686978, 2013; note: nearly all actives have a fitted effect of over 55% in size
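Chicken DT40 Tdp1-/- cells complemented with human TDP1, screened without camptothecin (DMSO vehicle only), 400 cells/well. Compounds pin-transferred, cells incubated at 37 °C for at least 48 hr. Growth read as ATP-dependent luminescence (CellTiter-Glo, 30 min at RT).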
RORgamma inh: qHTS for inhibitors of ROR gamma transcriptional activity; Nuclear receptor ROR-gamma (Mus musculus), P51450; Drosophila S2 Gal4-RORgamma UAS-luciferase reporter, 20 h; Potency, µM (highest dose often 53.6 µM), hits mostly inhibitors; actives 5.4% (n = 310,000); note: nearly all actives have a fitted effect of over 60% in size
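A Gal4/UAS one-hybrid system in insect cells: metallothionein-promoter Gal4–ROR gamma fusion plus Photinus luciferase reporter. Copper sulfate 700 uM final, 20 hr ambient incubation, luminescent detection after 10 min with reagent.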
Gal4-VP16 FLuc: VP16 counterscreen qHTS for inhibitors of ROR gamma transcriptional activity | Drosophila S2 Gal4-VP16 UAS-luciferase, luminescence, 20 h | actives 3.5% (n = 310,000) | Potency, µM (doses to about 53.6 µM), hits mostly inhibitors;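 note: Gal4-VP16 expression switched on by copper sulfate through the metallothionein promoter; nearly all actives have a fitted effect of over 50% in size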
TDP1 cell CPT: qHTS for Inhibitors of human tyrosyl-DNA phosphodiesterase 1 (TDP1): qHTS in cells in presence of CPT. chicken DT40 Tdp1-/-;hTDP1 cells + 20 nM CPT, ATP luminescence, 48 h. Potency, µM (doses to about 46.2 µM), actives largely listed as inhibitors. actives 12% (n = 420,000); note: nearly all actives have a fitted effect of over 55% in size
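Chicken DT40 Tdp1-/- cells complemented with human TDP1, 400 cells/well, exposed to compounds plus 20 nM camptothecin for at least 48 h at 37 C; viability read as ATP content by CellTiter-Glo luminescence.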
Numbers stand for hits; n = inactive; u = inconclusive; x = no result shown; [ ] = dose if it differs, or a comment. Calls come from the whole dose curve; as a rule, active = well fitted curve in the direction sought with a large enough effect; inconclusive = small, poorly fitted or top-dose-only effect, or another doubt; inactive = no such curve, though single readings can be large; an effect the other way counts as inactive or inconclusive.

SMILES | 12-LOX inh | ELG1 repair inh | DT40 TDP1 no CPT | RORgamma inh | Gal4-VP16 FLuc | TDP1 cell CPT
O=C(CSc1ncc(-c2ccc(Cl)cc2)o1)Nc1ccc(Cl)cc1 | n | x | x | x | x | x
CC(=O)C1(O)CCC2C3CCC4CC(=O)CCC4(C)C3C(=O)CC21C (stereo not given) | n | x | n | x | x | n
CCN(C(=O)C1CCC(CNS(=O)(=O)c2cccc3nsnc23)CC1)c1cccc(C)c1 (stereo not given) | n | x | 20.6µM | x | x | u
CCOCc1c(C(=O)Nc2ccc(OC)nc2)oc2ccccc12 | n | n | 18µM | n | n | n
Cc1ccc(S(=O)(=O)Nc2ccc3c(c2)c2c(n3S(=O)(=O)c3ccc(C)cc3)CCCC2=O)cc1 | n | u | 8.2µM | u | u | 5.8µM
CCOC(=O)c1ccc(NC(=O)CC2C(=O)OCCN2CC)cc1 (stereo not given) | n | n | 20.6µM | u | u | 20.6µM
Cc1ccc[n+](CC(=O)Nc2cccc(Cl)c2)c1 | n | n | n | n | n | n
Cc1ccc(S(=O)(=O)Nc2nc3ccccc3nc2NCc2ccc(Cl)cc2)cc1 | n | x | x | x | x | x
O=C(NCC1CN(C(=O)Cc2ccc(C(F)(F)F)cc2)CC12CN(c1ccccc1)C2)c1ccccc1 (stereo not given) | n | x | x | x | x | x
CSc1ncccc1C(=O)N1CCCC(C(=O)c2ccc3ccccc3c2)C1 (stereo not given) | n | u | 21µM | u | n | u
N=c1ccn(Cc2c(Cl)cccc2Cl)cc1 | n | 11.6µM | 0.651µM | u | 10µM | 1.3µM
COc1ccc(NC(=O)CN(c2ccc(OC)c(Cl)c2)S(=O)(=O)c2ccccc2)c(OC)c1 | n | n | 23µM | u | n | u
Cc1cc(C(=O)NCC2CCC3(CCN(Cc4ccc(-c5ccccc5)cc4)CC3)O2)n(C)n1 (stereo not given) | n | x | 4.6µM | x | x | u
COC(=O)c1sc2ccccc2c1-n1cccc1C(=O)C(=O)Nc1ccccc1 | n | n | u | n | n | u
Cc1ccc2occ(CC(=O)N(Cc3ccc(Cl)cc3)Cc3ccco3)c2c1 | n | x | 23.1µM | x | x | u
CN(CC1CCOC1)C(=O)NCc1cccc(F)c1 (stereo not given) | n | x | x | x | x | x
COc1ccc(-c2nc(N3CCN(C)CC3)sc2-c2ccc(OC)cc2)cc1 | u | n | 29µM | u | n | u
COc1cccc(-c2cc(-c3cccnc3)c3cncn3c2)c1OC | n | x | x | x | x | x
CCN(CCN(C)C)C(=O)c1coc(COc2ccc3sc(C)nc3c2)n1 | n | x | x | x | x | x
CCc1cc(N2CCOCC2)cc2c1[nH]c1ccccc12 | n | n | u | n | n | u
O=C(NC(=S)Nc1ccccc1N1CCOCC1)c1ccc(-c2cc(Cl)ccc2Cl)o1 | u | n | 23.1µM | 0.891µM | 2.51µM | u
Cc1cccc(COC[C@H](CC(C)C)N2CCN(C(=O)c3ccc(C(F)(F)F)cc3)CCC2=O)c1 | n | x | 16.4µM | x | x | u
CCCCCCCCCCS(=O)(=O)N/N=C/c1ccccc1[N+](=O)[O-] | n | x | x | x | x | x
CCC(C)C(=O)N1CCCC2CCCCC21 (stereo not given) | n | x | x | x | x | x
Cc1[nH]c2ccccc2c1CCNC(=O)c1ccc2c(c1[N+](=O)[O-])C(=O)c1ccccc1C2=O | n | n | 2.9µM | 10µM | u | 4.6µM
SMILES | 12-LOX inh | ELG1 repair inh | DT40 TDP1 no CPT | RORgamma inh | Gal4-VP16 FLuc | TDP1 cell CPT
CC(=O)c1cc(-c2ccccc2)n(CCC(=O)NCCc2ccccc2)c1C | n | x | u | x | x | u
Cc1ccc(CN2CCSc3ccc(C(=O)N4CCOCC4)cc32)cc1 | x | n | n | n | n | u
Cc1nc(NC(=O)c2cccc(OCc3ccccc3)c2)ccc1Br | n | x | x | x | x | x
O=C(CSc1nnc(-c2ccccc2)n1-n1cccc1)Nc1ccc2c(c1)OCO2 | n | x | x | x | x | x
O=C(NC1CCCCC1)c1ccc(Cn2c(SCc3cccc(F)c3)nc3cccnc32)cc1 | n | x | 20.6µM | x | x | 20.6µM
Cc1cccc(N2CCN(C(=O)CSCc3ccc(F)cc3)CC2)c1C | n | x | u | x | x | u
CCC1Oc2ccc(NS(=O)(=O)c3ccccc3)cc2CN(Cc2ccc(F)cc2)C1=O (stereo not given) | 14.1µM | x | x | x | x | x
Cc1ccc(OCCn2c(C3CC(=O)N(Cc4ccccc4)C3)nc3ccccc32)cc1 (stereo not given) | u | 14.6µM | 14.6µM | u | u | u
COC(=O)\C(C(C)=O)=C(/C=C/C=C/C=C/N(C)C)N(C)C | u | n | 21µM | n | n | u
COc1cccc(-n2nnnc2SCC(=O)Nc2ccc(NC(C)=O)cc2)c1 | n | n | 23µM | n | n | u
COc1ccc(S(=O)(=O)NCCOc2cccc3cccnc23)cc1OC | n | n | n | n | n | n
Brc1ccccc1OCCCOc1cccc2cccnc12 | n | u | u | u | u | u
O=C1NCCCCCCN(C(=O)c2cccs2)[C@H]2C[C@H](C(=O)N3CCc4ccccc4C3)C[C@@H]12 | n | x | x | x | x | x
COc1cccc(OCCCn2cc(/C=C3/C(=N)N4C=C(C)SC4=NC3=O)c3ccccc32)c1 | u | n | 6.51µM | 2.24µM | 1.41µM | 8.2µM
Cc1cccc(NC(=O)Cn2c(O)c(N=NC(=O)c3ccccc3O)c3ccccc32)c1 | n | u | 4.61µM | n[10 µM] | u | n
CCOC(=O)N1CCN(C(=O)CN(c2ccc(C)cc2C)S(=O)(=O)c2ccccc2)CC1 | n | x | n | x | x | n
CCN(CC)CCCCN1c2ccccc2Sc2ccccc21 | n | n | 21µM | n | n | 21µM
CN1CCN(c2cc3c(c4c2[nH]c2ccccc24)C(=O)CC(C)(C)C3)CC1 | 40µM | n | 16µM | u | u | u
COc1ccc2c(c1)c(C(=O)CN1CCc3ccccc3C1)c(C)n2C | n | n | 21µM | n | n | u
Cc1ccccc1-c1nn(-c2ccc(F)cc2F)cc1CN1CCC(O)CC1 | n | x | x | x | x | x
NC(=O)c1ccsc1NC(=O)COC(=O)/C=C/c1ccccc1 | n | u | 18µM | x | x | u
CN(C)N1C(=O)CC(c2c(F)cccc2Cl)C2=C1CC(C)(C)CC2=O (stereo not given) | n | x | x | x | x | x
